Test results reported in article PMC5540273 (PLoS ONE, 2017).

test system: T1, FAK; settings: concentration: 1 μM, replicates: in singlicate; n = 1
T1 construct: gene PTK2
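Further: KINOMEscan kinase panel screen.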

For O=C(NCCNc1ccnc(Nc2ccc(F)cc2)n1)c1cc2ccccc2s1 [GSK1379874], which “%Inh” value is on record?
Its value is 0%.

With Cc1nnc(-c2ccc3occ(-c4ccc(C(C)O)cc4)c3c2)o1 (centres unmarked) as the molecule, how does the “%Inh” value read?
The value was 0%.

For NS(=O)(=O)CCc1cccc(Nc2nccc(-c3c(-c4cccc(NC(=O)c5c(F)cccc5F)c4)nn4ccccc34)n2)c1 [GSK336735], which “%Inh” value is on record?
Its value is 4%.

For NS(=O)(=O)c1cccc(-c2ccc3nccc(-c4cccc(S(N)(=O)=O)c4)c3c2)c1 [GW867253], which “%Inh” value is on record?
Its value is 0%.

Cc1nnc(-c2ccc(C)c(-c3ccc(C(=O)Nc4ccc(NS(C)(=O)=O)cc4)cc3)c2)o1 [GW702865] was tested. Which “%Inh” value did it give?
The value was 0%.

Cl.Nc1ncnc2occ(-c3ccc(NC(=O)Nc4cc(C(F)(F)F)ccc4F)cc3)c12 [SB-707548] was tested. Which “%Inh” value did it give?
The value was 93.7%.

With O=C(NCCCN1CCOCC1)c1cccc(Nc2nccc(Nc3ccc(Oc4ccccc4)cc3)n2)c1 [GW663929] as the molecule, how does the “%Inh” value read?
The value was 0%.

For O=C(c1ccc(-c2cc(-c3c[nH]nc3-c3ccccn3)ccn2)cc1)N1CCOCC1 [GW812171], which “%Inh” value is on record?
Its value is 0%.

Cc1nnc(-c2ccc3ncc(-c4ccc(S(C)=O)cc4)n3c2)o1 (centres unmarked) was tested. Which “%Inh” value did it give?
The value was 0%.

With COc1cc2ncn(-c3cc(OCc4sccc4Cl)c(C(N)=O)s3)c2cc1OC [GSK448459] as the molecule, how does the “%Inh” value read?
Its value is 0%.

Which “%Inh” value does the source give for [2H]C([2H])(c1cccc(C(F)(F)F)c1C)n1ccn2c(=O)nc(N3CCOCC3)cc12 [GSK2336394] here?
Its value is 0%.

Which “%Inh” value does the source give for Cl.Oc1cccc(Nc2ccnc3cc(-c4ccncc4)ccc23)c1 [GW494601] here?
The value was 0%.

For CCc1nc(-c2cccc(C)c2)c(-c2ccnc(NCc3ccccc3)c2)s1, which “%Inh” value is on record?
Its value is 0%.

Which “%Inh” value does the source give for CN(C(=O)c1ccc(-c2cc(-c3c[nH]nc3-c3ccccn3)ccn2)cc1)C1CCOCC1 [GW810083] here?
The value was 0%.

With O=C(NOCC1CC1)c1ccc(F)c(F)c1Nc1ccc(I)cc1Cl as the molecule, how does the “%Inh” value read?
Its value is 0%.

With N#Cc1ccc(-c2cc(-c3c[nH]nc3-c3ccccn3)ccn2)cc1 [GW693028] as the molecule, how does the “%Inh” value read?
The value was 0%.

O=c1cc(N2CCOCC2)nc2n(Cc3cccc(C(F)(F)F)c3)ccn12 [GSK2297543] was tested. Which “%Inh” value did it give?
Its value is 0%.

Which “%Inh” value does the source give for O=C(NCCNc1ccnc(Nc2ccc(F)cc2)n1)Nc1ccccc1F [GSK1379880] here?
Its value is 0%.

With COc1cc2c(cc1OC[C@@H](O)CO)ncc1c3ccc(C#N)cc3[nH]c21 as the molecule, how does the “%Inh” value read?
The value was 0%.

With CCCCCc1nc2c(N)ncnc2n1CCCCC [SKF-97255] as the molecule, how does the “%Inh” value read?
Its value is 0%.

For O=C(Nc1cccc(-c2nn3ncccc3c2-c2ccnc(Nc3cccc(C(F)(F)F)c3)n2)c1)c1c(F)cccc1F [GSK299495], which “%Inh” value is on record?
The value was 0%.

For O=c1cc(N2CCOCC2)nc2n(Cc3cccc4ccccc34)ccn12 [GSK2333389], which “%Inh” value is on record?
Its value is 1%.

Which “%Inh” value does the source give for Cc1c(Cn2c(C)nn3c(=O)cc(N4CCOC(C)C4)nc23)cccc1C(F)(F)F (centres unmarked) [GSK2344444] here?
The value was 0%.

With O=C1NC(=O)C(N2CCc3ccccc32)=C1c1cccc(Cl)c1 [SB-408010] as the molecule, how does the “%Inh” value read?
The value was 0%.

How did the “%Inh” value turn out when N#Cc1c(N2CCOCC2)sc(-c2ccn[nH]2)c1-c1ccc(Cl)cc1 was run?
The value was 0%.

For Cn1cc(-c2ccc3c(c2)CCN3C(=O)Cc2ccccc2Cl)c2c(N)ncnc21 [GSK2608885], which “%Inh” value is on record?
The value was 42%.

Which “%Inh” value does the source give for COc1cc(Nc2nccc(N3CCC(NC(=O)c4cccc(NC(C)=O)c4)C3)n2)cc(OC)c1OC (centres unmarked) [GSK1379754] here?
Its value is 0%.

Which “%Inh” value does the source give for COc1ccc(S(=O)(=O)NC2CCN(c3cc(C)nc(Nc4cccc(C#N)c4)n3)CC2)cc1.O=C(O)C(F)(F)F [GSK1653539] here?
The value was 0%.

For COc1cc2c(cc1OCCN1CCN(C)CC1)ncc1c3ccc(C#N)cc3[nH]c21, which “%Inh” value is on record?
Its value is 27%.

Which “%Inh” value does the source give for O=C(Nc1n[nH]c2cc(-c3cccc(F)c3)ccc12)C1CC1 [SB-735464] here?
Its value is 3%.

With Cc1cccc(-c2nc(Nc3ccc4ncsc4c3)c3ccccc3n2)n1 [GW867588] as the molecule, how does the “%Inh” value read?
Its value is 3%.

How did the “%Inh” value turn out when Nc1nccc(-c2c(-c3ccc(F)cc3)ncn2C2CCN(CC(F)(F)F)CC2)n1 [SB-236560] was run?
The value was 0%.

How did the “%Inh” value turn out when COc1ccc(Nc2nccc(N3CCC(NC(=O)Nc4cccc(C(C)=O)c4)C3)n2)cc1 (centres unmarked) [GSK1379731] was run?
Its value is 0%.

test system: FER; settings: concentration: 1 μM, replicates: in singlicate; n = 1

With O=C(NCCNc1ccnc(Nc2ccc(F)cc2)n1)c1cc2ccccc2s1 [GSK1379874] as the molecule, how does the “%Inh” value read?
Its value is 16%.

For Cc1nnc(-c2ccc3occ(-c4ccc(C(C)O)cc4)c3c2)o1 (centres unmarked), which “%Inh” value is on record?
Its value is 0%.

NS(=O)(=O)CCc1cccc(Nc2nccc(-c3c(-c4cccc(NC(=O)c5c(F)cccc5F)c4)nn4ccccc34)n2)c1 [GSK336735] was tested. Which “%Inh” value did it give?
The value was 73%.

With NS(=O)(=O)c1cccc(-c2ccc3nccc(-c4cccc(S(N)(=O)=O)c4)c3c2)c1 [GW867253] as the molecule, how does the “%Inh” value read?
Its value is 0%.

Cc1nnc(-c2ccc(C)c(-c3ccc(C(=O)Nc4ccc(NS(C)(=O)=O)cc4)cc3)c2)o1 [GW702865] was tested. Which “%Inh” value did it give?
Its value is 4%.

For Cl.Nc1ncnc2occ(-c3ccc(NC(=O)Nc4cc(C(F)(F)F)ccc4F)cc3)c12 [SB-707548], which “%Inh” value is on record?
Its value is 31%.

Which “%Inh” value does the source give for O=C(NCCCN1CCOCC1)c1cccc(Nc2nccc(Nc3ccc(Oc4ccccc4)cc3)n2)c1 [GW663929] here?
Its value is 19%.

O=C(c1ccc(-c2cc(-c3c[nH]nc3-c3ccccn3)ccn2)cc1)N1CCOCC1 [GW812171] was tested. Which “%Inh” value did it give?
The value was 0%.

CN1c2ccc(NCc3ccc(F)cc3)cc2-c2c(cnn2C)S1(=O)=O was tested. Which “%Inh” value did it give?
Its value is 0%.

Which “%Inh” value does the source give for Cc1nnc(-c2ccc3ncc(-c4ccc(S(C)=O)cc4)n3c2)o1 (centres unmarked) here?
Its value is 0%.

Which “%Inh” value does the source give for COc1cc2ncn(-c3cc(OCc4sccc4Cl)c(C(N)=O)s3)c2cc1OC [GSK448459] here?
Its value is 10%.

[2H]C([2H])(c1cccc(C(F)(F)F)c1C)n1ccn2c(=O)nc(N3CCOCC3)cc12 [GSK2336394] was tested. Which “%Inh” value did it give?
Its value is 33%.

Which “%Inh” value does the source give for Cl.Oc1cccc(Nc2ccnc3cc(-c4ccncc4)ccc23)c1 [GW494601] here?
Its value is 23%.

For CCc1nc(-c2cccc(C)c2)c(-c2ccnc(NCc3ccccc3)c2)s1, which “%Inh” value is on record?
The value was 0%.

Which “%Inh” value does the source give for CN(C(=O)c1ccc(-c2cc(-c3c[nH]nc3-c3ccccn3)ccn2)cc1)C1CCOCC1 [GW810083] here?
Its value is 0%.

For O=C(NOCC1CC1)c1ccc(F)c(F)c1Nc1ccc(I)cc1Cl, which “%Inh” value is on record?
Its value is 0%.

For N#Cc1ccc(-c2cc(-c3c[nH]nc3-c3ccccn3)ccn2)cc1 [GW693028], which “%Inh” value is on record?
Its value is 7%.

How did the “%Inh” value turn out when CN1c2ccc(CNc3ccc(F)cc3)cc2-c2c(cnn2C)S1(=O)=O was run?
The value was 25%.

For O=c1cc(N2CCOCC2)nc2n(Cc3cccc(C(F)(F)F)c3)ccn12 [GSK2297543], which “%Inh” value is on record?
The value was 34%.

Which “%Inh” value does the source give for O=C(NCCNc1ccnc(Nc2ccc(F)cc2)n1)Nc1ccccc1F [GSK1379880] here?
Its value is 11%.

Which “%Inh” value does the source give for COc1cc2c(cc1OC[C@@H](O)CO)ncc1c3ccc(C#N)cc3[nH]c21 here?
The value was 0%.

CCCCCc1nc2c(N)ncnc2n1CCCCC [SKF-97255] was tested. Which “%Inh” value did it give?
Its value is 13%.

O=C(Nc1cccc(-c2nn3ncccc3c2-c2ccnc(Nc3cccc(C(F)(F)F)c3)n2)c1)c1c(F)cccc1F [GSK299495] was tested. Which “%Inh” value did it give?
Its value is 24%.

Which “%Inh” value does the source give for O=c1cc(N2CCOCC2)nc2n(Cc3cccc4ccccc34)ccn12 [GSK2333389] here?
Its value is 1%.

With Cc1c(Cn2c(C)nn3c(=O)cc(N4CCOC(C)C4)nc23)cccc1C(F)(F)F (centres unmarked) [GSK2344444] as the molecule, how does the “%Inh” value read?
Its value is 25%.

Which “%Inh” value does the source give for O=C1NC(=O)C(N2CCc3ccccc32)=C1c1cccc(Cl)c1 [SB-408010] here?
The value was 0%.

How did the “%Inh” value turn out when N#Cc1c(N2CCOCC2)sc(-c2ccn[nH]2)c1-c1ccc(Cl)cc1 was run?
Its value is 11%.

Which “%Inh” value does the source give for Cn1cc(-c2ccc3c(c2)CCN3C(=O)Cc2ccccc2Cl)c2c(N)ncnc21 [GSK2608885] here?
The value was 64%.

With COc1cc(Nc2nccc(N3CCC(NC(=O)c4cccc(NC(C)=O)c4)C3)n2)cc(OC)c1OC (centres unmarked) [GSK1379754] as the molecule, how does the “%Inh” value read?
Its value is 6%.

For COc1ccc(S(=O)(=O)NC2CCN(c3cc(C)nc(Nc4cccc(C#N)c4)n3)CC2)cc1.O=C(O)C(F)(F)F [GSK1653539], which “%Inh” value is on record?
The value was 23%.

With COc1cc2c(cc1OCCN1CCN(C)CC1)ncc1c3ccc(C#N)cc3[nH]c21 as the molecule, how does the “%Inh” value read?
The value was 3%.

For O=C(Nc1n[nH]c2cc(-c3cccc(F)c3)ccc12)C1CC1 [SB-735464], which “%Inh” value is on record?
The value was 1%.

With Cc1cccc(-c2nc(Nc3ccc4ncsc4c3)c3ccccc3n2)n1 [GW867588] as the molecule, how does the “%Inh” value read?
The value was 0%.

Which “%Inh” value does the source give for Nc1nccc(-c2c(-c3ccc(F)cc3)ncn2C2CCN(CC(F)(F)F)CC2)n1 [SB-236560] here?
Its value is 4%.

How did the “%Inh” value turn out when COc1ccc(Nc2nccc(N3CCC(NC(=O)Nc4cccc(C(C)=O)c4)C3)n2)cc1 (centres unmarked) [GSK1379731] was run?
Its value is 12%.
